Autofluor Jurkat – compound fluoresces in Jurkat cells, VLA-4 screen interference; compound autofluorescence, flow cytometry; stronger effect = higher value; 1 = vehicle-only cell background; fluorescence ratio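 (tested at 10 µM compound in the well)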; 0.61% of 24,000 active;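 active = fluorescence ratio above 2.44, which is 1 plus 3 SD of all ratios; inconclusive = signal too bright to measure linearly, ratio around 10 or more; inactive = fluorescence ratio below 2.44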;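 also: green fluorescence of cells measured with 488 nm excitation and 530 nm emission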
Prostate diff – activators of LNCaP prostate cell differentiation. AID 795. flow cytometry side scatter, 4 d. 0.56% of 24,000 active. side scatter shift, % at 10 µM;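 active = side scatter shift above 30%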;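 also: androgen-responsive LNCaP prostate cancer cells in charcoal-stripped serum medium; percent of cells past a gate set so DMSO wells show 10% shift; higher shift means more granular cells and more differentiation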
VLA-4 antagonist – inhibitors of LDV-FITC ligand binding to Mn2+-activated human VLA-4 integrin; P13612; Jurkat cells, LDV-FITC binding with Mn2+, flow cytometry; 100% = Mn2+-driven binding gain fully reversed; inhibition, % at 10 µM (by protocol); 0.2% of 24,000 active; AID 529;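 active = inhibition above 50%; inconclusive = compound itself fluorescent, judged against control cell fluorescence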;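 also: 0% = Mn2+ stimulated cells lacking compound and 100% = ligand binding without Mn2+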
FPR ligand – human FPR ligand, with FPRL1 counter-screen; P21462; FPR-expressing cells, fluorescent ligand binding, flow cytometry; inhibition, % (no concentration beside the values); 0.74% of 24,000 active;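 also: 0% = buffer wells and 100% = receptor blocker peptide wells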
FPRL1 binder – binds the human formylpeptide receptor-like-1 FPRL1; P25090; FPRL1-expressing cells, fluorescent ligand binding inhibition, flow cytometry; inhibition, % (test concentration not listed); 0.3% of 24,000 active;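 also: 0% = buffer alone and 100% = receptor blocker peptide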
Target sequence (P25090 whole entry, looked up): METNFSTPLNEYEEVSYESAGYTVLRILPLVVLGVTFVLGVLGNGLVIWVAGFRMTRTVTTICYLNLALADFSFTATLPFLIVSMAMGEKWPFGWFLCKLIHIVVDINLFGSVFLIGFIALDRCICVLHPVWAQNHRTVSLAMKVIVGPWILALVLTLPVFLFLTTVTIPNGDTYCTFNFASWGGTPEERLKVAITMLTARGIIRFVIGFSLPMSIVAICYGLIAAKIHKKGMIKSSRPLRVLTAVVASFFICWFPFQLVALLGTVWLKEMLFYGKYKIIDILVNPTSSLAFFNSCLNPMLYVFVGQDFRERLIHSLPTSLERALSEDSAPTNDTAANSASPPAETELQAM
VLA-4 allo ag – allosterically activates the human VLA-4 integrin. Jurkat cells, LDV-FITC binding, flow cytometry. activation, % at 10 µM (by protocol). 24,000 tested, under 10 active;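 active = fluorescent ligand binding to cells raised by more than 40% of the manganese-induced maximum; inconclusive = compound's own fluorescence above 85% of the ligand control signal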;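 also: 0% = ligand binding without compound and 100% = manganese-stimulated maximal binding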
An asterisk follows results filed as active. Only some compounds are listed: those with a hit (about 1.9% of all), similar ones and a draw of the others. Rule as the data show it, unless noted: active = inhibition above about 30%; inconclusive = no clear call, values can overlap the other calls; inactive = below that.

Screening O=C(NCC12CC3CC(CC(C3)C1)C2)c1cc2n(n1)C(C(F)(F)F)CC(c1ccco1)N2 (centres undefined) returned Autofluor Jurkat 3.52*, Prostate diff 1.0, VLA-4 antagonist inconclusive, FPR ligand 6.8, FPRL1 binder -12.5 and VLA-4 allo ag inconclusive.
`COc1ccc(OC)c(C2C(C(=O)c3cccs3)=C(O)C(=O)N2c2cc(C)on2)c1` (centres undefined) gave FPR ligand 56.2* and FPRL1 binder -0.5.
For Cc1oc2cc3c(C(=O)OCCN(C)C)c(C)oc3cc2c1C(=O)OCCN(C)C the results were Autofluor Jurkat 1.07, Prostate diff 2.0, VLA-4 antagonist -4.0, FPR ligand -3.6, FPRL1 binder 2.0 and VLA-4 allo ag 1.0.
Screening Oc1[nH]c2ccccc2c1C=NCC1CCCO1 (centres undefined) returned Autofluor Jurkat 1.02, Prostate diff 9.0, VLA-4 antagonist 8.0, FPR ligand -1.1, FPRL1 binder 7.6 and VLA-4 allo ag 0.0.
For COc1ccc(CCNC(=O)C2CCN(S(=O)(=O)c3cc(OC)ccc3OC)CC2)cc1 the results were Autofluor Jurkat 0.97, Prostate diff 11.0, VLA-4 antagonist -38.0, FPR ligand 1.3, FPRL1 binder -0.7 and VLA-4 allo ag 2.0.
`CCCc1[nH]nc2c1C(CCc1ccccc1)C(C#N)=C(N)O2` (centres undefined) gave Autofluor Jurkat 1.21, Prostate diff 4.0, VLA-4 antagonist 61.0*, FPR ligand 1.4, FPRL1 binder 1.7 and VLA-4 allo ag -10.0.
COc1ccc(-c2ccc(-c3noc(-c4ccccc4)n3)c(OC)n2)cc1 was read as Autofluor Jurkat 1.03, Prostate diff 34.0*, VLA-4 antagonist -5.0, FPR ligand 0.8, FPRL1 binder -4.6 and VLA-4 allo ag 6.3.
Screening COc1cccc(NC(=O)CN2C(=O)COc3ccc(Cl)cc32)c1 returned Autofluor Jurkat 1.04, Prostate diff 9.0, VLA-4 antagonist -4.0, FPR ligand -3.8, FPRL1 binder -4.3 and VLA-4 allo ag 1.0.
Screening Cc1nnc(SCc2cnc(-c3ccccc3)o2)[nH]c1=O returned Autofluor Jurkat 1.09, Prostate diff 9.0, VLA-4 antagonist -18.5, FPR ligand 63.3*, FPRL1 binder 52.1* and VLA-4 allo ag 7.0.
Screening COc1cccc(CNC(=O)C2CCN(c3cnccn3)CC2)c1 returned Autofluor Jurkat 0.93, Prostate diff 6.0, VLA-4 antagonist 8.0, FPR ligand 18.3, FPRL1 binder 7.8 and VLA-4 allo ag -2.5.
COc1ccccc1/C=c1\sc2nc(-c3ccco3)nn2c1=O was read as Autofluor Jurkat 1.18, Prostate diff 2.0, VLA-4 antagonist -10.0, FPR ligand 10.8, FPRL1 binder -5.1 and VLA-4 allo ag 1.0.
For CCOC(=O)c1c(C)oc2c1c(C=NCc1ccccn1)c(O)c1ccccc12 the results were Autofluor Jurkat 2.86*, Prostate diff 5.0, VLA-4 antagonist inconclusive, FPR ligand -3.5, FPRL1 binder -39.0 and VLA-4 allo ag inconclusive.
CC(NC(=O)Cc1cccs1)C(c1cccs1)N1CCN(c2ccccc2)CC1 (centres undefined) was read as Autofluor Jurkat 1.07, Prostate diff 3.0, VLA-4 antagonist 17.0, FPR ligand 0.6, FPRL1 binder -1.5 and VLA-4 allo ag -4.0.
COc1ccccc1OCC(=O)Nc1ccc(S(=O)(=O)Nc2nc(C)cc(C)n2)cc1 was read as Autofluor Jurkat 1.09, Prostate diff 11.0, VLA-4 antagonist -10.5, FPR ligand -1.1, FPRL1 binder -0.8 and VLA-4 allo ag -1.5.
For O=C(O)CC1Oc2ccc(Cl)cc2NC1=O (centres undefined) the results were Autofluor Jurkat 1.15, Prostate diff 3.0, VLA-4 antagonist -18.0, FPR ligand -38.1, FPRL1 binder 36.7* and VLA-4 allo ag 8.0.
Screening CCCCCCOC(=O)C(C#N)c1nc2ccccc2nc1N1CCCCC1 (centres undefined) returned Autofluor Jurkat 1.12, Prostate diff 25.0, VLA-4 antagonist -7.5, FPR ligand 3.9, FPRL1 binder -2.0 and VLA-4 allo ag -4.5.
For CC1(C(=O)NC2CCCC2)CCC(=O)N1Cc1ccccc1 (centres undefined) the results were Autofluor Jurkat 1.17, Prostate diff 6.0, VLA-4 antagonist 9.0, FPR ligand -3.6, FPRL1 binder 1.6 and VLA-4 allo ag 4.0.
`CCN(CC)CCCNC(=O)c1cn(CCOC)c(=O)c2c1c1ccccc1n2C` gave Autofluor Jurkat 1.05, Prostate diff 16.0, VLA-4 antagonist -5.0, FPR ligand -1.6, FPRL1 binder 7.7 and VLA-4 allo ag -3.0.
`CCN(CC)c1ccc(-c2c(C#N)c(N)nc(OC)c2C#N)cc1` gave Autofluor Jurkat 8.16*, Prostate diff 11.0, VLA-4 antagonist inconclusive, FPR ligand -6.0, FPRL1 binder -2.3 and VLA-4 allo ag inconclusive.
Screening Cn1c(Cc2ccccc2)nnc1SCC(=O)c1ccc(Br)s1 returned Autofluor Jurkat 1.07, Prostate diff 16.0, VLA-4 antagonist -8.5, FPR ligand -0.9, FPRL1 binder 2.5 and VLA-4 allo ag 5.5.
Screening CCN1CCN(C(c2cccs2)C(C)NS(=O)(=O)c2ccc(Br)cc2)CC1 (centres undefined) returned Autofluor Jurkat 1.14, Prostate diff 32.0*, VLA-4 antagonist 6.0, FPR ligand -3.9, FPRL1 binder 7.3 and VLA-4 allo ag -17.0.
For CCN1CCN(CCNC(=O)C2CCN(Cc3nc(-c4ccc(Cl)cc4)oc3C)CC2)CC1 the results were Autofluor Jurkat 0.96, Prostate diff 44.0*, VLA-4 antagonist inconclusive, FPR ligand -9.1, FPRL1 binder 2.1 and VLA-4 allo ag inconclusive.
COc1ccccc1-n1c(CNC(=O)c2ccco2)nnc1SCC(=O)Nc1cc(C)ccc1C was read as Autofluor Jurkat 1, Prostate diff 7.0, VLA-4 antagonist -13.0, FPR ligand -2.0, FPRL1 binder -0.7 and VLA-4 allo ag 1.0.
For O=C(c1noc2c1CCCCC2)N1CCN(C(c2ccccc2)c2ccccc2)CC1 the results were Autofluor Jurkat 0.97, Prostate diff 8.0, VLA-4 antagonist 21.0, FPR ligand -3.7, FPRL1 binder -4.1 and VLA-4 allo ag 2.0.
Screening O=C(CN1CCOCC1)NCC12CC3CC(CC(C3)C1)C2 returned Autofluor Jurkat 0.9, Prostate diff 6.0, VLA-4 antagonist -9.5, FPR ligand -2.2, FPRL1 binder -3.1 and VLA-4 allo ag 7.0.
Screening CCSc1nnc(NC(=O)CSc2nnc(Cc3cccn3C)n2-c2ccc(C)cc2)s1 returned Autofluor Jurkat 1.18, Prostate diff 5.0, VLA-4 antagonist -13.3, FPR ligand 0.8, FPRL1 binder -4.8 and VLA-4 allo ag 0.3.

From PubChem
